Screening results deposited in PubChem by several laboratories.
In the library only some 3.7% were active in any assay of this set; here they are far more common.
Rce1 inhib: yeast Rce1p protease inhibitors, primary screen, biochemical, fluorescence, cell-free homogeneous | AID 2563, 2010 | hit rate 0.27% among 290,000 | yeast membranes, quenched prenylated peptide cleavage fluorescence | calls only;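 active means fall in fluorescence gain of 50% or more versus controls, with final raw signal at or below 3038400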;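 further: plate controls were neutral control wells for no effect and wells lacking membranes for full effect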
Target sequence (Q03530 whole entry, looked up): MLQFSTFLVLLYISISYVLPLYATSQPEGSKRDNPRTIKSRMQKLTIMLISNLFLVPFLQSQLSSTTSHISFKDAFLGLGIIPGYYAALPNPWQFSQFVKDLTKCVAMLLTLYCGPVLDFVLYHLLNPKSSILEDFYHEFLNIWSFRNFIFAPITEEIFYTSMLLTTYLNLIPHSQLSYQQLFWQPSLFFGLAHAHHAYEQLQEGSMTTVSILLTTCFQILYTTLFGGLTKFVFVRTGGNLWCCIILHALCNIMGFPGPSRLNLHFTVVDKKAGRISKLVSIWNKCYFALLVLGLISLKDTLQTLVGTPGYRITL
PfHsp90 yeast 2: growth inhibition of PfHsp90-expressing yeast, primary screen, antimalarial PfHsp90 inhibitor project, S. cerevisiae, BacTiter-Glo luminescence, single point, set 2 | inhibition, % at 9.4 µM | hit rate 0.32% among 310,000 | BacTiter-Glo ATP, 48 h; yeast lacking PDR1 and PDR3 efflux regulators | AID 504621, 2011;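 active means every replicate shows inhibition above about 80%, whatever the replicate mean, limit read from the data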;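 further: 0% = DMSO neutral controls and 100% = 20 µM radicicol positive controls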
TIM10 inh: growth inhibitors of isogenic TIM10 control yeast, primary screen, counter-screen for tim10-1 yeast inhibitor project, luminescence, uHTS; hit rate 1.4% among 330,000; S. cerevisiae TIM10 strain growth, BacTiter-Glo luminescence, 24 h; AID 463195, 2010; inhibition, % at 10 µM;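 active means inhibition of 40% or more at the single tested concentration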;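 further: wild-type TIM10 isogenic control strain grown at permissive 25 °C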
tim23-1 inh: growth inhibitors of tim23-1 mutant yeast, primary screen, luminescence, uHTS; S. cerevisiae tim23-1 growth, BacTiter-Glo luminescence, 24 h; inhibition, % at 20 µM; hit rate 1.3% among 330,000; AID 463212, 2010;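 active means growth inhibition of the mutant yeast at or above 50%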;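 further: temperature-sensitive mutant grown at 25 °C; plate controls were DMSO-treated mutant yeast for no effect and medium wells lacking yeast for full effect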
tim10-1 inh: growth inhibitors of tim10-1 mutant yeast, primary screen, luminescence, uHTS; S. cerevisiae tim10-1 ts strain growth, BacTiter-Glo, 24 h; inhibition, % at 20 µM; hit rate 2.2% among 330,000; AID 463190, 2010;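 active means inhibition of at least 40%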;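 further: mutant grown at 25 °C; 0% = DMSO wells with yeast and 100% = wells holding no yeast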
tim10-1 conf: growth inhibitors of tim10-1 mutant yeast, confirmation, single concentration, luminescence, S. cerevisiae; shares compounds with tim10-1 inh; S. cerevisiae tim10-1 ts strain growth, BacTiter-Glo, 24 h; inhibition, % at 20 µM; hit rate 56% among 7,400;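 active means inhibition of yeast growth at or above a set limit in either of two repeat tests at 20 µM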;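 further: tim10-1 mutant grown at permissive 25 °C to find synthetic lethal compounds; 0% = DMSO yeast wells and 100% = medium wells without yeast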
tim10 confirm: growth inhibitors of wild-type TIM10 yeast, confirmation, counter-screen for tim10-1 synthetic lethality project, single concentration, luminescence, S. cerevisiae. AID 463215, 2010. inhibition, % at 10 µM. S. cerevisiae tim10 strain growth, BacTiter-Glo luminescence, 24 h. hit rate 63% among 4,600. shares compounds with TIM10 inh;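 active means inhibition of yeast growth at or above a set limit in either of two replicates at 10 µM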;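 further: this counterscreen used the strain with wild-type TIM10; 0% = yeast with DMSO and 100% = medium wells lacking yeast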
Active calls of the source: *; i = inactive; · = no result shown.

SMILES	Rce1 inhib	PfHsp90 yeast 2	TIM10 inh	tim23-1 inh	tim10-1 inh	tim10-1 conf	tim10 confirm
CCCCCC(=O)NC(=S)Nc1ccc(Cl)cn1	i	-3	44*	40	47*	28*	6
COc1ccc(/C=C2\SC(N)=NC2=O)cc1	i	19	4	15	10	·	·
c1ccc2c(c1)nc1n2CCN1CCN1CCCC1	i	-1	12	5	6	·	·
COc1ccccc1-c1c(C)nn2c(N3CCCCCC3)cc(C)nc12	i	11	41*	49	56*	41*	34*
C=CCNc1nnc(SC2CC(=O)N(c3ccc(OCCC)cc3)C2=O)s1 (configuration not stated)	i	10	68*	46	63*	74*	69*
CC1CCN(S(=O)(=O)c2cc(Br)cc(C(=O)NC3=NCCS3)c2)CC1	i	3	41*	34	46*	32*	40*
COC(=O)C1CCN(C(=O)c2sc3nc(-c4ccc(F)cc4)cn3c2C)CC1	i	5	55*	40	70*	64*	35*
COc1ccccc1N1CCN(C(=O)c2cc(-c3ccc(Cl)cc3)on2)CC1	i	9	48*	33	47*	32*	30*
C(=N\Nc1nc(Nc2ccccc2)nc(N2CCCCC2)n1)/c1ccco1	i	·	48*	47	50*	31	37*
Cc1nc(-c2ccc(S(=O)(=O)NCc3ccccn3)s2)cs1	i	3	-12	13	8	·	·
Cc1ccc(N2C(=O)CC(Sc3ccccc3C(=O)O)C2=O)cc1 (configuration not stated)	i	2	19	24	11	·	·
CCOC(=O)c1cc(C(C)=O)n2ccccc12	i	23	16	18	23	·	·
CC(C)(C)NC(=O)C(c1cccs1)N(C(=O)c1csnn1)c1cccc(F)c1 (configuration not stated)	i	1	-2	11	5	·	·
N/C(=N\OC(=O)c1ccc(Cl)c(Cl)c1)c1cccnc1	i	1	72*	5	60*	47*	76*
c1ccc(-c2nnc(-c3ccccn3)nc2NC2CCCCC2)cc1	i	103*	67*	17	47*	36*	63*
O=C(N=C1SCC(=O)N1c1ccccc1Cl)c1ccco1	i	-10	24	13	30	·	·
Cc1nc(NC(=O)/C=C/c2ccccc2)n[nH]1	i	19	61*	44	60*	59*	53*
COc1ccc(Cl)cc1S(=O)(=O)Oc1ccc(NC(C)=O)cc1	i	-14	7	26	16	·	·
Cc1c(C(=O)N(Cc2nccn2C)C(C)C)oc2c(F)cccc12	i	-2	-3	1	19	·	·
CC1CCC(NS(=O)(=O)c2ccc(Cl)nc2)CC1 (configuration not stated)	i	·	9	26	21	·	·
COc1cccc(/C=C2\SC(=S)N(CCC(=O)N3CCCCC3CCO)C2=O)c1 (configuration not stated)	i	-13	10	35	32	·	·
N/C(=N\OC(=O)c1ccc(Br)cc1)c1ccccc1	i	·	50*	40	55*	52*	67*
O=C(CCNc1ccc(Cl)cc1)c1cccs1	i	-27	16	21	21	·	·
COc1cc(/C=C2\SC(c3ccc(C)cc3)=NC2=O)ccc1O	i	-8	46*	50	52*	31*	43*
O=C(COC(=O)C(O)c1ccccc1)NC12CC3CC(CC(C3)C1)C2 (configuration not stated)	i	-20	6	16	13	·	·
SMILES	Rce1 inhib	PfHsp90 yeast 2	TIM10 inh	tim23-1 inh	tim10-1 inh	tim10-1 conf	tim10 confirm
CC(C)CCn1c(Oc2ccccc2Cl)nc2c1c(=O)n(C)c(=O)n2C	i	-6	-17	-27	-15	·	·
CN(C)CCCN(C(=O)c1cc(Cl)sc1Cl)c1nc2cc3c(cc2s1)OCO3	i	-10	46*	46	63*	55*	34*
Cn1cc(-c2nc3ccccc3[nH]2)c2ccccc21	i	12	71*	-10	41*	27	-3
N#Cc1ccc(COC(=O)C2CC(=O)N(CCc3ccccc3)C2)cc1 (configuration not stated)	·	21	16	30	32	·	·
CC(Sc1nnc(N)s1)C(=O)Nc1ccc2c(c1)OCCO2 (configuration not stated)	·	-3	-2	10	3	·	·
Cc1onc(-c2ccccc2)c1C(=O)NC(=S)Nc1sc2c(c1C#N)CCCC2	i	-6	54*	40	42*	28	33*
Cc1nnc(Nc2ccccn2)c2ccccc12	i	-20	85*	46	66*	71*	83*
O=C(NCCc1ccccc1)c1ccccc1F	i	-11	8	-1	12	·	·
O=C(CCc1ccc(Oc2cc([N+](=O)[O-])cc([N+](=O)[O-])c2)cc1)N1CCCCC1	i	-5	54*	11	57*	35*	48*
Cc1ccc(NC(=O)C2CC(=O)N(c3ccccc3Cl)C2)cc1S(=O)(=O)N1CCOCC1 (configuration not stated)	·	14	·	·	·	·	·
CC(C)(C)c1ccc(-c2n[nH]c(=S)n2C2CCCC2)cc1	·	-14	44*	48	41*	30*	45*
CC(C)Oc1ccc(C(=O)NC2(C(F)(F)F)NC(=O)N(CCCc3ccccc3)C2=O)cc1 (configuration not stated)	i	14	4	43	43*	30	·
Cc1ccc(C)c(-c2nnc(OCC(=O)Nc3cc(C)on3)c3ccccc23)c1	i	-30	7	7	20	·	·
O=C(CS(=O)c1ccccc1[N+](=O)[O-])Oc1ccc(Br)cc1 (configuration not stated)	i	10	51*	45	81*	64*	54*
N/C(CCS(=O)(=O)c1ccc(Cl)cc1)=N\OC(=O)c1ccc(Cl)cc1	i	8	24	15	20	·	·
Cc1oc2nc(SCCCC(=O)NCCO)nc(N)c2c1C	i	1	5	5	-7	·	·
S=C(c1ccc(-c2ccc(Cl)cc2)o1)N1CCCCC1	i	-23	6	10	22	·	·
NNc1nc2c(Cl)ccc(Cl)c2s1	i	-5	53*	47	58*	58*	3
